The list is not random: actives were taken first. Their share in the collection is about 1.6%.
KCNQ2 enhance: enhances the rat KCNQ2 potassium channel | actives 0.54% (n = 310,000) | B-score at 10 µM | O88943 | CHO-K1 KCNQ2, FluxOR thallium flux fluorescence; hits give high values;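 active = fluorescence ratio B-score at least 3 SD of library B-scores, with initial fluorescence B-score within 3 of them, cut at about 5.3 in these data; same plate scores as AID 2156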;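 note: B-score of peak minus minimum over baseline fluorescence ratio after K+ and Tl+ stimulus; positive B-score means potentiation of KCNQ2 with more thallium influx and brighter signal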
KCNQ2 block: blocks the rat KCNQ2 potassium channel. actives 1.1% (n = 310,000). B-score at 10 µM. CHO-K1 KCNQ2, FluxOR thallium flux, 20 min; hits give low values. O88943. AID 2156;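 active = fluorescence ratio B-score at most minus 3 library SDs, with starting brightness B-score within 2 library SDs, cut at about -5.5 in these data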
Kir21 conf inh: confirmation of mouse Kir2.1 potassium channel inhibitors; actives 41% (n = 2,300); AID 2032; Tl flux remaining, % of negative control (hits give low values), % at 10 µM; Kir2.1-expressing cells, FluxOR thallium flux fluorescence; hits give low values; shares compounds with KCNQ2 enhance;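 active = Primary-screen hit whose thallium flux fell at least 3 control SD below untreated wells in both duplicates, with normal baseline fluorescence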
HEK293 Tl flux: alters thallium flux in parental HEK293 cells, Kir2.1 counter-screen; shares compounds with KCNQ2 enhance; AID 2105; actives 19% (n = 2,300); FluxOR signal as % of negative control (100 = no effect), % at 10 µM; FluxOR thallium flux fluorescence; 0% = unstimulated blank wells;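 active = dye signal at least 3 control SD above or below untreated wells in both duplicates, raw fluorescence within 3, either direction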;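 note: percent is based on the flux ratio of peak minus minimum fluorescence over baseline F0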
CHO-K1 Tl ctr: alters thallium flux in parental CHO-K1 cells, KCNQ2 counter-screen. shares compounds with KCNQ2 enhance. FluxOR thallium flux fluorescence; zero = vehicle mean+3SD, 100% = vehicle-minus-blank window. activity increase over 3SD of controls, % at 10 µM. actives 43% (n = 1,200);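 active = signal rise of at least 3 SD above the untreated control mean, in both duplicate wells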;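 note: counter screen of KCNQ2 potentiator hits so any rise reflects channel-independent effects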
KCNQ1 sel pot: tests whether KCNQ2 potentiators also act on human KCNQ1. actives 28% (n = 1,200). activation over 3SD threshold, % at 10 µM. CHO KCNQ1 stable, FluxOR thallium flux fluorescence; beyond 3SD, as % of vehicle-control signal. shares compounds with KCNQ2 enhance;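 active = fluorescence ratio rise of at least 3 SD of vehicle wells above their mean, in both replicate wells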
Target sequence (P51787 whole entry, looked up): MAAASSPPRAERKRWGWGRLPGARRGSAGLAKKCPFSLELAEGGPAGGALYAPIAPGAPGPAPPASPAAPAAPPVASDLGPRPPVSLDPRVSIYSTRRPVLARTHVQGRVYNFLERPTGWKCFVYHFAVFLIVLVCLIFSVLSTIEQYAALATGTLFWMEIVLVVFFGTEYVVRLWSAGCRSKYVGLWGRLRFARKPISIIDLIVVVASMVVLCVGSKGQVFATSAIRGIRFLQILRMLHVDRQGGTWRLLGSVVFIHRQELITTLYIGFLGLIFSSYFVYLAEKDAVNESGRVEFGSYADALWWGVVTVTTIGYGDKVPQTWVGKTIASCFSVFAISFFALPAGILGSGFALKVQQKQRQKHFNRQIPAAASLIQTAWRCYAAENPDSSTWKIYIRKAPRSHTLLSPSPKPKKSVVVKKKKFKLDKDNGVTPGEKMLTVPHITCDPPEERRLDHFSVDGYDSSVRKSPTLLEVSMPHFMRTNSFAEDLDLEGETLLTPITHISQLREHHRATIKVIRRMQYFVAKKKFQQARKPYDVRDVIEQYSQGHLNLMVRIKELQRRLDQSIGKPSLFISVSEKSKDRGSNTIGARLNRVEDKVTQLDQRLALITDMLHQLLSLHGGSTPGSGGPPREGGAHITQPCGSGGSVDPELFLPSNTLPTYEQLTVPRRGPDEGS
KCNQ2 pot conf: confirmation of rat KCNQ2 potassium channel potentiators | shares compounds with KCNQ2 enhance | CHO-KCNQ2 cells, FluxOR thallium flux fluorescence | potentiation, less the hit threshold, % at 10 µM | actives 68% (n = 1,200) | AID 2287;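 active = fluorescence ratio rising 3 SD or more over the vehicle control mean in both replicates, plus primary screen hit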;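 note: peak minus minimum thallium fluorescence divided by baseline after K/Tl stimulus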
Kir2-1 sel: mouse Kir2.1 off-target activity of KCNQ2 potentiators. actives 2% (n = 1,200). shares compounds with KCNQ2 enhance. HEK293 Kir2.1, FluxOR thallium flux fluorescence. activity over 3SD threshold, % at 10 µM;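 active = fluorescence ratio rise of at least 3 SD above the vehicle-control mean, seen in both replicates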
KCNQ2 W236L MoA: potentiates the retigabine-insensitive rat KCNQ2 W236L mutant channel | shares compounds with KCNQ2 enhance | CHO KCNQ2-W236L, automated patch clamp current | current increase over 3SD of negative controls (%), hits give high values, % at 25 µM | actives 10% (n = 940) | AID 2558;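 active = current increase at least 3 SD of the untreated controls above them in both duplicate recordings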
A number is an active result; - = inactive; . = no result shown.

SMILES | KCNQ2 enhance | KCNQ2 block | Kir21 conf inh | HEK293 Tl flux | others
Cc1nnc(SCC(=O)N2CCN(C(=O)c3ccco3)CC2)n1-c1ccccc1 | . | - | . | .
Cc1cccc(N2CCN(C(=S)NCCc3ccccc3)CC2)c1C | . | - | . | .
O=C(O)c1cc(N/N=C/c2cccc3ccccc23)ccc1Cl | - | - | . | .
O=S(=O)(c1ccccc1)N(Cc1ccccc1)c1ccccn1 | . | - | - | -
CNC(=S)N(CCCO)Cc1cc2cc3c(cc2[nH]c1=O)OCO3 | - | - | . | .
N#Cc1c(/N=C/c2cccnc2)sc2c1CCCC2 | - | - | . | .
S=c1nc(Cc2ccccc2)[nH]c2ccccc12 | 11 | - | - | 323% | CHO-K1 Tl ctr=45;KCNQ1 sel pot=-;KCNQ2 pot conf=40;Kir2-1 sel=-;KCNQ2 W236L MoA=-
CCOC(=O)C1=C(C)NC(C)=C(C(=O)OCC)C1/C=C/c1ccccc1OC | - | - | . | .
Cc1ccc(OCCCCNC2CCCC(C)C2C)c(C)c1 (stereo not given) | . | - | - | -
CC(C)c1nc(N2CCN(C(=O)c3ccccc3)CC2)c(C#N)c2c1COC(C)(C)C2 | . | - | . | .
COc1c(C)cc(C(=O)C2CCCN(Cc3ccc(Oc4ncccn4)cc3)C2)cc1C (stereo not given) | . | - | . | .
COc1ccccc1NC(=O)N[C@@H](Cc1c[nH]c2ccccc12)C(=O)NN | - | - | . | .
COc1cc(CC(=O)OCc2ccccc2F)cc(OC)c1OC | . | - | . | .
COc1ccc(CN(CCN(C)C)c2ccccn2)cc1 | - | - | . | .
Cn1c(SCc2ccccc2C#N)nnc1-c1ccncc1 | . | - | . | .
CCOCCc1nnc(NC(=O)CS(=O)(=O)c2ccc(C)cc2)s1 | . | - | . | .
CCn1c(=O)n(CCOC)c(=O)c2c3c(sc21)CCCC3 | - | - | . | .
CCOC(=O)c1cnc2ccccc2c1Nc1cccc(C(=O)O)c1 | - | - | . | .
CCCCNC(=O)c1onc(CSc2cc(C)cc(C)c2)c1C(=O)O | - | - | . | .
O=C(c1cc2c(F)cccc2s1)N1CCCC1 | . | - | . | .
COC(=O)CN1C(=O)Nc2ccc(Br)cc2C1c1ccccc1 (stereo not given) | 6.7 | - | - | - | CHO-K1 Tl ctr=-;KCNQ1 sel pot=-;KCNQ2 pot conf=52;Kir2-1 sel=-;KCNQ2 W236L MoA=-
Cn1nc(C(F)(F)F)c2cc(NC(=O)OCc3ccc(C(C)(C)C)cc3)sc21 | 6.27 | - | - | - | CHO-K1 Tl ctr=38.1;KCNQ1 sel pot=-;KCNQ2 pot conf=-;Kir2-1 sel=-
N#CC(C#N)=C1NC(N)=C(C#N)C(c2ccccc2)=C1C#N | . | - | . | .
COc1ccc(N2CCN(C(CNC(=O)C(C)C)c3ccc4c(c3)OCO4)CC2)cc1 (stereo not given) | - | - | . | .
CC1CCCCN1C(=O)Nc1ccccc1Cl (stereo not given) | . | - | . | .
SMILES | KCNQ2 enhance | KCNQ2 block | Kir21 conf inh | HEK293 Tl flux | others
CCOc1ccc(CN(C)CC(O)COC(c2ccc(OC)cc2)c2ccc(OC)cc2)cc1 (stereo not given) | . | - | 58.5% | -
C=CCn1c(=NC(=O)c2ccccc2[N+](=O)[O-])sc2cc(S(C)(=O)=O)ccc21 | . | - | . | .
COc1cc(CN2CCNC(=O)C2CC(=O)N2CCCN(C(C)=O)CC2)cc(OC)c1 (stereo not given) | . | - | . | .
Cc1c(C(=O)N(C)Cc2ccccc2)oc2c(Cl)cccc12 | . | - | . | .
CCCCCc1ccc(CC(=O)Nn2c(C)nc3ccccc3c2=O)cc1 | 15 | - | - | - | CHO-K1 Tl ctr=10;KCNQ1 sel pot=-;KCNQ2 pot conf=93;Kir2-1 sel=-;KCNQ2 W236L MoA=-
CC(C)Oc1ccc(CNC(=O)CCC(=O)N2CC(C)Sc3ccccc32)cc1 (stereo not given) | . | - | . | .
COc1ccccc1COCC(O)CNCCc1ccc(C(F)(F)F)cc1 (stereo not given) | . | - | . | .
CCC(=O)OCc1c(C(F)(F)F)nn(C)c1Sc1ccc(F)cc1 | . | - | 48% | -
COCC1CCN(Cc2cn(-c3ccccc3F)nc2-c2cc(C)sc2C)CC1 | - | - | . | .
Cc1ccc(NC(=S)NCCc2c[nH]c3ccccc23)c(C)c1 | . | - | 76% | -
Cc1nn(-c2cccc(C(F)(F)F)c2)c(Cl)c1/C=N/Nc1cccc(C(=O)O)c1 | 9.9 | - | - | - | CHO-K1 Tl ctr=-;KCNQ1 sel pot=30;KCNQ2 pot conf=98;Kir2-1 sel=-;KCNQ2 W236L MoA=17%
Cc1cc(Oc2ccccc2)nc(SCC(=O)Nc2ccc(Cl)c(Cl)c2)n1 | 5.5 | - | - | - | CHO-K1 Tl ctr=-;KCNQ1 sel pot=-;KCNQ2 pot conf=6.8;Kir2-1 sel=-;KCNQ2 W236L MoA=-
CCn1c(SCC(=O)OCc2ccccc2)nnc1-c1ccco1 | . | - | - | -
Cc1ccc(C(=O)NC(=S)N(C)C2CCCCC2)cc1 | 5.7 | - | - | 212% | CHO-K1 Tl ctr=-;KCNQ1 sel pot=18;KCNQ2 pot conf=31;Kir2-1 sel=-;KCNQ2 W236L MoA=-
CC1=CC(C)(C)N(C(=O)CNC2CCCCC2)c2cc(C)ccc21 | . | - | 50.5% | -
O=C(O)c1ccccc1S(=O)(=O)CC(=O)N1CCCCC1 | - | - | . | .
CCOC(=O)c1c(-c2ccccc2)oc2ccc(O)c(CN3CCCC3)c12 | . | - | 26% | -
O=C(NCCc1ccc(Cl)cc1)C1(c2ccccc2)CC1 | . | - | 33.5% | -
CCOc1cc(C2NC(=O)NC(C)=C2C(=O)OCC2CCCCC2)ccc1O (stereo not given) | - | - | . | .
O=c1nc(Nc2ccc([N+](=O)[O-])cc2)[nH]c(=O)[nH]1 | . | - | . | .
CCc1ccc(OCCCCN(C)Cc2ccccc2)cc1 | . | - | 26% | -
N#Cc1c(N2CCOCC2)nc(N2CCCCC2)c2c1CCN(C1CCCCC1)C2 | 10.8 | - | - | - | CHO-K1 Tl ctr=-;KCNQ1 sel pot=10.4;KCNQ2 pot conf=16.2;Kir2-1 sel=-;KCNQ2 W236L MoA=-
Cc1ccc(C(=O)c2cc([N+](=O)[O-])ccc2N2CCCCC2)cc1C | . | - | . | .
CC(C)(C)c1cc(C(=O)NNC(=O)c2ccc(Cl)cc2)no1 | 9.1 | - | - | 266% | CHO-K1 Tl ctr=1.4;KCNQ1 sel pot=88;KCNQ2 pot conf=5.3;Kir2-1 sel=-;KCNQ2 W236L MoA=-
COc1cc(NC(=O)c2cc(S(=O)(=O)N3CCCCC3)c[nH]2)cc(OC)c1 | - | - | . | .
Cc1nc(NC(=O)c2cccnc2Cl)sc1C | . | - | . | .
CC(C)c1ccc(NC(=O)C2CC2c2ccccc2)cc1 (stereo not given) | 17 | - | - | - | CHO-K1 Tl ctr=20;KCNQ1 sel pot=-;KCNQ2 pot conf=28;Kir2-1 sel=-;KCNQ2 W236L MoA=-
COc1ccccc1/C=C(\NC(=O)c1ccccc1)C(=O)NCc1ccco1 | - | - | - | -
CN(C)CCNc1nc(-c2ccco2)c2c(c1C#N)CC(C)(C)OC2 | . | - | . | .
Cn1c(NCc2ccc(Cl)cc2)nc2ccccc21 | . | - | 25% | -

Screening data: PubChem, Johns Hopkins Ion Channel Center
